Test results reported in PubChem BioAssay AID1159580 (chemical genetic matrix, 2015).
Screen size: about 5,500 compounds; about 2,000 (36%) were called active. Not shown: some 18% with an inconclusive outcome. No stated cut-off is given here; in the data, active means normalized growth mostly below about 0.91 (no sharp cut-off); inconclusive means no clear call, values can overlap the other calls; inactive means mostly above about 0.92. The list shows a part of the results.

Test: chemical genetic growth profiling, strain panel (AID 1159580);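 further: tested at 20 µM; growth read once vehicle control cultures reached saturation at 30 °C; 1 = growth at the plate median or of vehicle wells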
Details: growth OD
[1] = S. cerevisiae deletion strains, locus YDL101C, strain DUN1, stronger effect = lower value
[2] = S. cerevisiae deletion strains, locus YHR030C, strain SLT2, stronger effect = lower value
[3] = S. cerevisiae deletion strains, locus YJL095W, strain BCK1, stronger effect = lower value
[4] = S. cerevisiae deletion strains, locus YOR061W, strain CKA2, stronger effect = lower value

Measured: normalized growth

COc1c(C(=O)O)ccc2c1CCC(C)(C)O2
active: S. cerevisiae deletion strains, locus YGR229C, strain SMI1, stronger effect = lower value 1.2 [resistant] | S. cerevisiae deletion strains, locus YKL068W, stronger effect = lower value 0.922
inactive: S. cerevisiae deletion strains, locus YBR021W, strain FUR4, stronger effect = lower value 1.03 | S. cerevisiae deletion strains, locus YBR229C, strain ROT2, stronger effect = lower value 1.02 | S. cerevisiae deletion strains, locus YCL029C, strain bik1, stronger effect = lower value 1.01 | S. cerevisiae deletion strains, locus YDL035C, strain GPR1, stronger effect = lower value 1.09 | S. cerevisiae deletion strains, locus YDL074C, strain BRE1, stronger effect = lower value 1.13 | [1] 1.02 | S. cerevisiae deletion strains, locus YDL134C, strain PPH21, stronger effect = lower value 1.07 | S. cerevisiae deletion strains, locus YDL185W, strain tfp1, stronger effect = lower value 0.976 | S. cerevisiae deletion strains, locus YDL192W, strain arf1, stronger effect = lower value 1.03 | S. cerevisiae deletion strains, locus YDR101C, strain arx1, stronger effect = lower value 0.999 | S. cerevisiae deletion strains, locus YDR150W, strain NUM1, stronger effect = lower value 1.04 | S. cerevisiae deletion strains, locus YDR162C, strain NBP2, stronger effect = lower value 1.05 | S. cerevisiae deletion strains, locus YDR318W, strain mcm21, stronger effect = lower value 0.987 | S. cerevisiae deletion strains, locus YDR388W, stronger effect = lower value 0.987 | S. cerevisiae deletion strains, locus YDR502C, strain sam2, stronger effect = lower value 0.981 | S. cerevisiae deletion strains, locus YEL061C, strain CIN8, stronger effect = lower value 1.03 | S. cerevisiae deletion strains, locus YER110C, stronger effect = lower value 0.997 | S. cerevisiae deletion strains, locus YER155C, strain BEM2, stronger effect = lower value 0.984 | S. cerevisiae deletion strains, locus YER167W, strain BCK2, stronger effect = lower value 1.01 | S. cerevisiae deletion strains, locus YGL078C, strain dbp3, stronger effect = lower value 0.964 | S. cerevisiae deletion strains, locus YGL086W, strain mad1, stronger effect = lower value 1 | S. cerevisiae deletion strains, locus YGL248W, strain PDE1, stronger effect = lower value 1.06 | S. cerevisiae deletion strains, locus YGR078C, strain PAC10, stronger effect = lower value 1.06 | S. cerevisiae deletion strains, locus YGR135W, strain pre9, stronger effect = lower value 0.994 | S. cerevisiae deletion strains, locus YGR252W, strain gcn5, stronger effect = lower value 1.06 | [2] 1.02 | S. cerevisiae deletion strains, locus YHR079C, strain IRE1 (second series), stronger effect = lower value 0.982 | S. cerevisiae deletion strains, locus YHR094C, strain hxt1, stronger effect = lower value 0.987 | S. cerevisiae deletion strains, locus YHR129C, strain ARP1, stronger effect = lower value 1.02 | S. cerevisiae deletion strains, locus YHR200W, strain rpn10, stronger effect = lower value 1 | S. cerevisiae deletion strains, locus YIL066C, strain RNR3, stronger effect = lower value 1.04 | S. cerevisiae deletion strains, locus YIL073C, strain SPO22, stronger effect = lower value 1.12 | S. cerevisiae deletion strains, locus YIL125W, strain kgd1, stronger effect = lower value 0.957 | S. cerevisiae deletion strains, locus YIR030C, strain dcg1, stronger effect = lower value 0.982 | [3] 1.1 | S. cerevisiae deletion strains, locus YJL134W, strain LCB3, stronger effect = lower value 1.01 | S. cerevisiae deletion strains, locus YJL168C, strain set2, stronger effect = lower value 0.988 | S. cerevisiae deletion strains, locus YJL187C, strain SWE1 (second series), stronger effect = lower value 1.03 | S. cerevisiae deletion strains, locus YKL009W, strain mrt4, stronger effect = lower value 0.995 | S. cerevisiae deletion strains, locus YKL085W, strain MDH1 (second series), stronger effect = lower value 0.955 | S. cerevisiae deletion strains, locus YKL085W, strain MDH1, stronger effect = lower value 0.955 | S. cerevisiae deletion strains, locus YKL190W, strain CNB1, stronger effect = lower value 1.02 | S. cerevisiae deletion strains, locus YKR001C, strain vps1, stronger effect = lower value 1.04 | S. cerevisiae deletion strains, locus YLR039C, strain RIC1, stronger effect = lower value 1.19 | S. cerevisiae deletion strains, locus YLR058C, strain SHM2, stronger effect = lower value 1.04 | S. cerevisiae deletion strains, locus YLR102C, strain apc9, stronger effect = lower value 0.986 | S. cerevisiae deletion strains, locus YLR262C, strain YPT6, stronger effect = lower value 1.22 | S. cerevisiae deletion strains, locus YLR268W, strain sec22, stronger effect = lower value 0.989 | S. cerevisiae deletion strains, locus YLR330W, strain CHS5, stronger effect = lower value 1.03 | S. cerevisiae deletion strains, locus YLR342W, strain FKS1 (second series), stronger effect = lower value 1.07 | S. cerevisiae deletion strains, locus YLR371W, strain rom2, stronger effect = lower value 1.01 | S. cerevisiae deletion strains, locus YLR418C, strain cdc73, stronger effect = lower value 1.07 | S. cerevisiae deletion strains, locus YML016C, strain PPZ1, stronger effect = lower value 1.02 | S. cerevisiae deletion strains, locus YML032C, strain rad52, stronger effect = lower value 0.991 | S. cerevisiae deletion strains, locus YML124C, strain tub3, stronger effect = lower value 0.975 | S. cerevisiae deletion strains, locus YMR078C, strain ctf18, stronger effect = lower value 0.983 | S. cerevisiae deletion strains, locus YMR223W, strain ubp8, stronger effect = lower value 1 | S. cerevisiae deletion strains, locus YMR263W, strain SAP30, stronger effect = lower value 1.01 | S. cerevisiae deletion strains, locus YMR307W, strain GAS1, stronger effect = lower value 1.03 | S. cerevisiae deletion strains, locus YNL067W, strain RPL9B, stronger effect = lower value 0.992 | S. cerevisiae deletion strains, locus YNL233W, strain BNI4, stronger effect = lower value 1.08 | S. cerevisiae deletion strains, locus YNL250W, strain rad50, stronger effect = lower value 0.956 | S. cerevisiae deletion strains, locus YNL271C, strain bni1, stronger effect = lower value 0.995 | S. cerevisiae deletion strains, locus YNL298W, strain CLA4, stronger effect = lower value 0.993 | S. cerevisiae deletion strains, locus YNL307C, strain MCK1, stronger effect = lower value 0.989 | S. cerevisiae deletion strains, locus YNL322C, strain KRE1, stronger effect = lower value 1.02 | S. cerevisiae deletion strains, locus YNR052C, strain pop2, stronger effect = lower value 0.981 | S. cerevisiae deletion strains, locus YOL006C, strain TOP1, stronger effect = lower value 1.43 | S. cerevisiae deletion strains, locus YOL012C, strain htz1 0.918 | S. cerevisiae deletion strains, locus YOL147C, strain pex11, stronger effect = lower value 0.98 | [4] 1.02 | S. cerevisiae deletion strains, locus YOR069W, strain VPS5, stronger effect = lower value 1.01 | S. cerevisiae deletion strains, locus YOR136W, strain idh2, stronger effect = lower value 0.993 | S. cerevisiae deletion strains, locus YOR144C, strain elg1, stronger effect = lower value 0.981 | S. cerevisiae deletion strains, locus YOR184W, strain ser1, stronger effect = lower value 1.04 | S. cerevisiae deletion strains, locus YOR316C, strain cot1, stronger effect = lower value 0.977 | S. cerevisiae deletion strains, locus YPL241C, strain CIN2, stronger effect = lower value 1.02 | S. cerevisiae deletion strains, locus YPR119W, strain clb2, stronger effect = lower value 0.983 | S. cerevisiae deletion strains, locus YPR141C, strain kar3, stronger effect = lower value 0.942 | S. cerevisiae deletion strains, locus YPR163C, strain tif3, stronger effect = lower value 0.986 | S. cerevisiae deletion strains, locus YPR167C, strain met16, stronger effect = lower value 0.98 | S. cerevisiae deletion strains, strain wtn01, stronger effect = lower value 1.01 | S. cerevisiae strains, strain wild type, stronger effect = lower value 1.06

CCc1cc2c(cc1-c1csc(C/C(N)=N\O)n1)C(C)(C)CCC2(C)C
active: S. cerevisiae deletion strains, locus YER123W, strain YCK3, stronger effect = lower value 0.568 | S. cerevisiae deletion strains, locus YER133W, strain GLC7, stronger effect = lower value 0.712 | S. cerevisiae deletion strains, locus YGR052W, strain FMP48, stronger effect = lower value 0.567 | [2] 0.499 | S. cerevisiae deletion strains, locus YJR066W, strain TOR1 (second series), stronger effect = lower value 0.601 | S. cerevisiae deletion strains, locus YKL048C, strain ELM1, stronger effect = lower value 0.721 | S. cerevisiae deletion strains, locus YKL101W, strain HSL1, stronger effect = lower value 0.701 | S. cerevisiae deletion strains, locus YLR113W, strain HOG1, stronger effect = lower value 0.369 | S. cerevisiae deletion strains, locus YML070W, strain DAK1, stronger effect = lower value 0.618 | S. cerevisiae deletion strains, locus YNL183C, strain NPR1, stronger effect = lower value 0.553 | S. cerevisiae deletion strains, locus YOR231W, strain MKK1, stronger effect = lower value 0.525 | S. cerevisiae deletion strains, locus YPL031C, strain PHO85, stronger effect = lower value 0.639 | S. cerevisiae deletion strains, locus YPL153C, strain RAD53, stronger effect = lower value 0.552 | S. cerevisiae deletion strains, locus YPL256C, strain CLN2, stronger effect = lower value 0.546
inactive: S. cerevisiae deletion strains, locus YAR019C, strain CDC15, stronger effect = lower value 0.985 | S. cerevisiae deletion strains, locus YBL105C, strain PKC1, stronger effect = lower value 0.974 | S. cerevisiae deletion strains, locus YBR135W, strain CKS1, stronger effect = lower value 0.969 | S. cerevisiae deletion strains, locus YBR136W, strain MEC1, stronger effect = lower value 0.981 | S. cerevisiae deletion strains, locus YBR160W, strain CDC28, stronger effect = lower value 0.986 | S. cerevisiae deletion strains, locus YDL017W, strain CDC7, stronger effect = lower value 0.978 | S. cerevisiae deletion strains, locus YDL028C, strain MPS1, stronger effect = lower value 0.985 | [1] 0.979 | S. cerevisiae deletion strains, locus YDL108W, strain KIN28, stronger effect = lower value 0.968 | S. cerevisiae deletion strains, locus YDL132W, strain cdc53, stronger effect = lower value 0.965 | S. cerevisiae deletion strains, locus YDL214C, strain PRR2, stronger effect = lower value 0.757 | S. cerevisiae deletion strains, locus YDR052C, strain DBF4, stronger effect = lower value 0.974 | S. cerevisiae deletion strains, locus YDR054C, strain cdc34, stronger effect = lower value 0.97 | S. cerevisiae deletion strains, locus YDR226W, strain ADK1, stronger effect = lower value 0.976 | S. cerevisiae deletion strains, locus YDR477W, strain SNF1, stronger effect = lower value 0.75 | S. cerevisiae deletion strains, locus YFL009W, strain cdc4, stronger effect = lower value 0.967 | S. cerevisiae deletion strains, locus YFL029C, strain CAK1, stronger effect = lower value 0.974 | S. cerevisiae deletion strains, locus YFR003C, strain YPI1, stronger effect = lower value 0.974 | S. cerevisiae deletion strains, locus YFR019W, strain FAB1, stronger effect = lower value 0.819 | S. cerevisiae deletion strains, locus YFR028C, strain CDC14, stronger effect = lower value 0.973 | S. cerevisiae deletion strains, locus YGR040W, strain KSS1, stronger effect = lower value 0.749 | S. cerevisiae deletion strains, locus YGR092W, strain DBF2, stronger effect = lower value 0.722 | S. cerevisiae deletion strains, locus YHR079C, strain IRE1, stronger effect = lower value 0.525 | S. cerevisiae deletion strains, locus YHR082C, strain KSP1, stronger effect = lower value 0.647 | S. cerevisiae deletion strains, locus YHR205W, strain SCH9, stronger effect = lower value 0.77 | S. cerevisiae deletion strains, locus YIL147C, strain SLN1, stronger effect = lower value 0.981 | [3] 0.532 | S. cerevisiae deletion strains, locus YJL128C, strain PBS2, stronger effect = lower value 0.962 | S. cerevisiae deletion strains, locus YJL157C, strain FAR1, stronger effect = lower value 0.779 | S. cerevisiae deletion strains, locus YJR016C, strain ILV3, stronger effect = lower value 0.965 | S. cerevisiae deletion strains, locus YJR066W, strain TOR1, stronger effect = lower value 0.666 | S. cerevisiae deletion strains, locus YKL067W, strain YNK1, stronger effect = lower value 0.755 | S. cerevisiae deletion strains, locus YKL193C, strain SDS22, stronger effect = lower value 0.973 | S. cerevisiae deletion strains, locus YKL203C, strain TOR2, stronger effect = lower value 0.764 | S. cerevisiae deletion strains, locus YLR133W, strain CKI1, stronger effect = lower value 0.813 | S. cerevisiae deletion strains, locus YLR403W, strain SFP1, stronger effect = lower value 0.784 | S. cerevisiae deletion strains, locus YMR001C, strain CDC5, stronger effect = lower value 0.969 | S. cerevisiae deletion strains, locus YMR205C, strain PFK2 (second series), stronger effect = lower value 0.78 | S. cerevisiae deletion strains, locus YMR277W, strain FCP1, stronger effect = lower value 0.963 | S. cerevisiae deletion strains, locus YNL006W, strain LST8, stronger effect = lower value 0.977 | S. cerevisiae deletion strains, locus YNL020C, strain ARK1, stronger effect = lower value 0.788 | S. cerevisiae deletion strains, locus YNL161W, strain CBK1, stronger effect = lower value 0.977 | S. cerevisiae deletion strains, locus YNL207W, strain RIO2, stronger effect = lower value 0.964 | S. cerevisiae deletion strains, locus YNL222W, strain SSU72, stronger effect = lower value 0.972 | S. cerevisiae deletion strains, locus YNL307C, strain MCK1 (second series), stronger effect = lower value 0.797 | S. cerevisiae deletion strains, locus YOL078W, strain AVO1, stronger effect = lower value 0.969 | S. cerevisiae deletion strains, locus YOL136C, strain PFK27, stronger effect = lower value 0.738 | [4] 0.788 | S. cerevisiae deletion strains, locus YOR119C, strain RIO1, stronger effect = lower value 0.78 | S. cerevisiae deletion strains, locus YOR329C, strain SCD5, stronger effect = lower value 0.981 | S. cerevisiae deletion strains, locus YPL204W, strain HRR25, stronger effect = lower value 0.759 | S. cerevisiae deletion strains, locus YPL209C, strain IPL1, stronger effect = lower value 0.976 | S. cerevisiae deletion strains, locus YPR025C, strain CCL1, stronger effect = lower value 0.978 | S. cerevisiae deletion strains, locus YPR106W, strain ISR1, stronger effect = lower value 0.976 | S. cerevisiae deletion strains, locus YPR111W, strain DBF20, stronger effect = lower value 0.966 | S. cerevisiae deletion strains, strain NNK1, stronger effect = lower value 0.947 | S. cerevisiae deletion strains, strain TSCII, stronger effect = lower value 0.975
